Experimental data reported in ChEMBL document CHEMBL4888484, “Replenishing the malaria drug discovery pipeline: Screening and hit evaluation of the MMV Hit Generation Library 1 (HGL1) against asexual blood stage Plasmodium falciparum ,using a nano luciferase reporter read-out” (2022).
About 420 (8.8%) of roughly 4,800 compounds showed an effect of 50% or more. For the sample, strong results were picked, then their nearest neighbours and some compounds at random.

What follows are molecules tested on Plasmodium falciparum (assay: Confirmatory screen in NF54 nanoGlo assay, in single point, at 2uM, 72h). Details: timepoint 72 hour.
Assay type: functional, Erythrocyte

First: COCCOc1ccc2c(n1)CCN(C(=O)c1ccc(OC)c(OC)c1)C2
Second: COc1cccc(CC(=O)N2CCc3nc(N4CCC(C)CC4)nc(Oc4ccccc4OC)c3C2)c1
The “% Inhibition” value of the first is lower: -12% for the first, 45% for the second.

Compared with `Cc1nn(C)cc1NC(=O)N[C@H]1CCCC[C@@H]1O`, `CCn1cc(Br)c(=O)c(NC(=O)[C@H]2CCCOC2)c1` is higher in “% Inhibition” value: -9% for the first, -7% for the second.

Compared with `C[C@@H](C1CC1)N(C1CC1)S(=O)(=O)c1ccc(F)cc1F`, `Cc1noc(C)c1CN1C[C@@H]2Oc3cc(F)ccc3C(=O)N(C)[C@@H]2C1` is higher in “% Inhibition” value: -2% for the first, 92% for the second.

Going from `Cc1ncccc1C(=O)Nc1cccc(Oc2cccnn2)c1` to `Cc1ccc(Cn2ccnc2C(=O)Nc2ccccc2)cc1`, the “% Inhibition” value falls from 1% to -15%.

Compared with `Cc1c(Cl)c(C(F)(F)F)nn1[C@@H](C)C(=O)NC1CCN(C(C)C)CC1`, `O=C(Nc1ccc(C(F)(F)F)cc1)N1CCN(CC(O)C2CCCO2)CC1` (stereo unspecified) is higher in “% Inhibition” value: -4% for the first, 4% for the second.

Compared with `COc1cccc(-c2cc3c(N4CC=C(c5ccccc5)CC4)nccn3n2)c1`, `Cc1cccc(Cn2ccc(-c3cccc(OCc4ccc(Cl)cc4Cl)c3)n2)c1` is lower in “% Inhibition” value: -2% for the first, -4% for the second.

First: CC[C@H]1Cn2c(C(=O)N3CCN(C(=O)c4ccco4)CC3)cc3c(Cl)ccc(c32)O1
Second: CC[C@H]1Cn2c(C(=O)N3CCN(c4ccccn4)CC3)cc3c(Cl)ccc(c32)O1
The “% Inhibition” value of the first is lower: -17% for the first, -8% for the second.

First: CCCn1nc(-n2cnnc2)c(NC(=O)c2ccc3c(c2)OCO3)c1C
Second: CCOc1ccc(NC(=O)c2ccc3c(c2)N(CC)[C@@H]2CCCCN2C3=O)cc1
The “% Inhibition” value of the first is lower: -4% for the first, 7% for the second.

Compared with `CCOC(=O)C1CCC(CN(Cc2ccc(OC)cc2)S(=O)(=O)c2cc(C(=O)Nc3ccc(OCC)cc3)ccc2F)CC1` (stereo unspecified), `CCOc1ccc(NC(=O)c2cnc(N(Cc3ccccc3)C(C)C)nc2N)cc1` is lower in “% Inhibition” value: 50% for the first, -15% for the second.

Going from `CN(c1ccc(Br)cc1)S(=O)(=O)c1ccc2c(c1)CCN2C(=O)C1CCC1` to `Cc1ccccc1C(=O)N(Cc1cccc(F)c1)c1ccc(CC(=O)NCCN2CCCCC2)cc1`, the “% Inhibition” value rises from -7% to 44%.

Going from `COc1ccccc1CNC(=O)c1cnn2c(-c3ccc(Cl)cc3)ccnc12` to `O=C(O)Cc1sc(-c2ccc(Cl)cc2)nc1-c1ccc(Oc2ccccc2)cc1`, the “% Inhibition” value rises from -4% to 0%.

Compared with `c1cncc(CN2CCN(C3CCCCCC3)CC2)c1`, `O=C(c1cccs1)N1CCN(C2CCCCCC2)CC1` is lower in “% Inhibition” value: 3% for the first, 1% for the second.

Going from `C[C@H]1CC(C)(C)N(C)c2ccc(/C=C/c3c(C(=O)O)cnc4ccnn34)cc21` to `COc1cccc([C@H]2CC(=O)Nc3c2cnn3C)c1`, the “% Inhibition” value falls from 7% to -8%.

Compared with `Clc1cccc(CNCCCNc2ccncc2)c1Cl`, `OCCNCc1c(Cl)cccc1Cl` is lower in “% Inhibition” value: 71% for the first, -1% for the second.

Going from `CN(C)CCCNCc1ccccc1F` to `CC(C)(NCc1ccccc1Cl)C(=O)O`, the “% Inhibition” value rises from -2% to 4%.

Compared with `CC[C@@H](CCNS(=O)(=O)c1cn(C(F)F)nc1C)n1ccc(C(F)(F)F)n1`, `CCc1nnc2ccc(S(=O)(=O)Nc3cc(F)cc(F)c3)cn12` is higher in “% Inhibition” value: -8% for the first, -5% for the second.

First: COc1ccc(Nc2nc(C(=O)Nc3ncc(C)s3)cs2)cc1OC
Second: CCOC(=O)Oc1c(OC)cc(C(=O)Nc2ccc3c(c2)sc(=O)n3C)cc1OC
The “% Inhibition” value of the first is higher: 17% for the first, 6% for the second.

Going from `CCOc1cc(C(=O)Nc2ccc3nc4c(c(Nc5ccc(OC)c(OC)c5)c3c2)CCCC4)cc(OCC)c1OCC` to `Cc1cc2nc(C)c(=O)n(Cc3ccc(C(=O)NCCN4CCCC[C@@H]4C)cc3)c2cc1C`, the “% Inhibition” value falls from 96% to 17%.

First: O=C(NC[C@H]1CCS(=O)(=O)C1)c1ccc2[nH]c3c(c2c1)CCCC3
Second: O=C(NCCCN1CCOCC1)c1ccc(-c2cnc(NC3CCCCC3)nc2)cc1
The “% Inhibition” value of the first is higher: -6% for the first, -8% for the second.

Going from `Clc1ccc(COc2ccc(CNC3CCCCC3)cc2Br)cc1` to `O=C(Cc1ccc(N(Cc2cccc(F)c2)C(=O)c2cccc(F)c2)cc1)NCCN1CCCCC1`, the “% Inhibition” value rises from -4% to 38%.

First: O=C(Cc1ncc(C(F)(F)F)cc1Cl)c1ccc(Cl)cc1Cl
Second: CNC(=O)Cc1c(Cl)cccc1Cl
The “% Inhibition” value of the first is lower: -6% for the first, 1% for the second.

First: CC(NC(=O)N1CCCCC1)(C(F)(F)F)C(F)(F)F
Second: Nc1cc(Br)c(C(F)(F)F)cc1NC(=O)C(F)(F)F
The “% Inhibition” value of the first is higher: 7% for the first, -11% for the second.

First: COc1cccc(Oc2nc(N3CCN(C)CC3)nc3c2CN(C(=O)Nc2ccccc2)CC3)c1
Second: O=S(=O)(c1cccc(Cl)c1)N1CCc2nc(N3CCCCC3)nc(Oc3ccccc3)c2C1
The “% Inhibition” value of the first is lower: 5% for the first, 73% for the second.

Going from `CN1CCN(C(=O)[C@@H]2Cc3ccccc32)CC1` to `CN1CCN(C(=O)C[C@@H]2CCN3C[C@@H]2/C=C\COc2ccccc2CN(C(=O)CC(C)(C)C)CC3=O)CC1`, the “% Inhibition” value rises from 2% to 5%.

Compared with `CCOC(=O)N1CCN(C(=O)C2c3ccccc3C(=O)N(C3CCCCC3)C2c2ccc(OC)cc2)CC1` (stereo unspecified), `COc1ccc(-c2nccn3cc(C(=O)N4CCN(c5cccc(OC)c5)CC4)nc23)cc1` is lower in “% Inhibition” value: -4% for the first, -6% for the second.

Going from `COc1cccc(S(=O)(=O)N2CCC(OCCOc3ccccc3)CC2)c1` to `COc1cccc(S(=O)(=O)N2CCC(OCCOCc3ccccc3)CC2)c1`, the “% Inhibition” value falls from 0% to -3%.

Going from `COc1cccc(S(=O)(=O)N2CCCN(Cc3ccncc3)[C@H](c3ccccc3)CC(=O)NCC2)c1` to `CC[C@H](C)N1CCN(Cc2cccc(Oc3ccccc3)c2)CC1`, the “% Inhibition” value falls from 92% to -6%.

Compared with `COCCCn1c(=O)c2ccccc2n(CC(=O)N2CCc3ccccc32)c1=O`, `CCOC(=O)N(c1ccccc1)[C@H]1CC(=O)N(c2ccccc2)C1=O` is higher in “% Inhibition” value: -8% for the first, 1% for the second.

Compared with `CC(C)OC(=O)N(CCOC(=O)Nc1cccc(Cl)c1)CCOC(=O)Nc1cccc(Cl)c1`, `COc1ccc(NC(=O)[C@@H]2COCC(=O)N2Cc2ccc(C)cc2)cc1` is higher in “% Inhibition” value: -15% for the first, 1% for the second.

First: COc1ncccc1C(=O)NC[C@H](C)S(N)(=O)=O
Second: COc1ccc(COC(=O)c2cccnc2C)cn1
The “% Inhibition” value of the first is higher: 4% for the first, -9% for the second.

Compared with `Cc1cc(NC(=O)C(=O)Nc2cnn(CCC(C)C)c2C)n(C)n1`, `CC(C)(CC(=O)Nc1ccc2oc(C3CC3)nc2c1)C(=O)O` is higher in “% Inhibition” value: -7% for the first, -2% for the second.

Going from `COc1ccccc1N(Cc1ccccc1)C1=NC(=[N+](Cc2ccccc2)c2ccccc2OC)c2ccccc21` to `N#Cc1c(-c2ccccc2)cc(-c2ccccc2)nc1S(=O)(=O)Cc1ccccc1`, the “% Inhibition” value falls from 74% to 35%.

Compared with `C[C@H](NC(=O)c1cc(C2CC2)[nH]n1)c1nccs1`, `Cc1ccc(OCCNc2cc([C@H]3C[C@H](N)C3)nc(C3CC3)n2)cc1C` is higher in “% Inhibition” value: -11% for the first, 31% for the second.

First: CN(C(=O)c1ccccc1Br)C(C)(C)C
Second: CCOC(=O)c1c[nH]c2c(-c3ccccc3)nsc2c1=O
The “% Inhibition” value of the first is lower: -10% for the first, -5% for the second.

Going from `COc1ccccc1[C@H]1CC(O)=Nc2c1ncn2-c1cc(F)ccc1F` to `CC(=O)N(c1ccccc1)[C@H]1C[C@@H](C)N(C(=O)C(F)(F)F)c2ccccc21`, the “% Inhibition” value rises from -3% to 9%.

First: Cc1nnc2ccc(S(=O)(=O)N(Cc3ccccc3F)c3ccccc3)cn12
Second: Cc1nnc2ccc(S(=O)(=O)Nc3cc(F)cc(F)c3)cn12
The “% Inhibition” value of the first is lower: -16% for the first, -4% for the second.

First: CCc1ccc(C2=C[C@@H](c3cccc(OC)c3)n3ncc(C(=O)Nc4ccc(C)cc4)c3N2)cc1
Second: Cc1ccc(C(=O)N(Cc2cccc(F)c2)c2ccc(CC(=O)N[C@@H](C)c3ccccc3)cc2)cc1
The “% Inhibition” value of the first is lower: 70% for the first, 81% for the second.

First: Cc1nn(C)cc1-c1nnc(-c2ccccc2)o1
Second: Cc1cc(C)c2ccc3ccccc3c2n1
The “% Inhibition” value of the first is lower: -17% for the first, -4% for the second.

First: O=C(C[C@H]1CCCN1c1ccnc(C2CC2)n1)c1ccco1
Second: N[C@H]1C[C@H](c2cc(NCCCc3cccnc3)nc(C3CC3)n2)C1
The “% Inhibition” value of the first is lower: 3% for the first, 75% for the second.

First: CCc1nc(NS(=O)(=O)c2cc(Cl)sc2Cl)no1
Second: Cc1nc2cc(NC(=O)c3cccs3)ccc2o1
The “% Inhibition” value of the first is higher: -4% for the first, -8% for the second.

Going from `O=C1NCCCc2nn(Cc3cc(F)ccc3Br)cc21` to `O=C1O[C@@H](CO)CN1c1cccc(F)c1`, the “% Inhibition” value rises from -12% to -4%.

Compared with `CC(C)c1ccc(-c2nc(CN3CCCCC3)cc(CN3CCCCC3)c2O)cc1`, `CC(C)c1nc(O)cc(CN2CCCCC2)n1` is lower in “% Inhibition” value: 96% for the first, -8% for the second.

Going from `Cc1ccc(C)c(NC(=O)CN2CCC3(CC2)NC(c2ccc(OC(F)(F)F)cc2)=NO3)c1` to `Cc1nc2cc(NC(=O)[C@@]3(C)CCCN(C(=O)c4ccccc4)C3)ccc2o1`, the “% Inhibition” value rises from -3% to 57%.

Going from `CC(C)[C@@H]1CN(C(=O)c2ccncc2)c2ccccc2N1` to `CCC1Cn2c(C(=O)NC(C)Cc3ccco3)cc3cccc(c32)O1` (stereo unspecified), the “% Inhibition” value falls from -7% to -8%.

First: CC1(C)OCc2cc(CNc3ccc4oc(=O)[nH]c4c3)ccc2O1
Second: Cc1noc(C)c1CN1CCCN(C(=O)c2n[nH]c3ccccc23)CC1
The “% Inhibition” value of the first is higher: 93% for the first, 0% for the second.

First: CCCN1CC(=O)N(c2ccc(C)cc2)[C@@H]2CS(=O)(=O)C[C@@H]21
Second: Nc1nc2c(s1)CN(CCc1ccccc1)CC2
The “% Inhibition” value of the first is lower: 4% for the first, 38% for the second.

Going from `O=C(NCc1ccccc1OC1CCC1)N(CCO)C1CC1` to `O=C(c1ccccc1)N1N=C(C(F)(F)F)C2CCCCCC21O` (stereo unspecified), the “% Inhibition” value falls from -2% to -11%.

Compared with `Cc1noc(C)c1CN1CCNC(=O)CC1`, `Cn1cc(CN2CCC(C(=O)NCCCN3CCCCC3)CC2)c2cc(Cl)ccc21` is higher in “% Inhibition” value: -11% for the first, -7% for the second.

First: COc1ccc2nc(N3CN(Cc4ccccc4)CN(c4nc5ccc(OC)cc5s4)C3)sc2c1
Second: N#Cc1nc2c(C#N)c(N)n(CCc3ccccc3)c2nc1C#N
The “% Inhibition” value of the first is lower: 3% for the first, 87% for the second.

Compared with `CNC(=O)c1cnc(C=Cc2cnc(-c3cccnc3)s2)s1`, `CC[N+](C)(CC)CCOc1cc(C)c2ccccc2n1` is higher in “% Inhibition” value: 0% for the first, 53% for the second.

`Cc1ccc(S(=O)(=O)Nc2ccc(Oc3ccc(NS(=O)(=O)c4ccc(C)cc4)cc3)cc2)cc1` was tested, and the “% Inhibition” value was 3%.
